L929 necroptosis = inhibitors of zVAD-triggered necroptosis, primary screen, L929 cells; viability rescue, % at 10 µM; hit rate 0.38% among 220,000; L929 zVAD necroptosis rescue, ATP luminescence, 24 h; with zVAD 60 µM;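 active means activation, scaled between plate controls, above about 75%, limit read from the data; inactive means activation under that limit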
Redox H2O2 prof = compounds producing H2O2 with reducing agent – biochemical, NIH compound library profiling, artefact control for MLSCN library redox annotation, primary screen; DTT-dependent redox cycling H2O2, phenol red/HRP absorbance; 100% = 100 µM peroxide control, 0% = buffer; activation, % at 10 µM; hit rate 0.03% among 200,000; AID 878, 2007;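 active means activation of at least 50% relative to the plate's high and low controls in the primary single-dose screen; inactive means activation below 50%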;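 further: compound incubated with DTT at 0.8 mM final as the reducing agent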
PERK inhibitor = block of dimerizer-induced PERK translation repression, primary screen, PERK inhibitor project, CHO PERK-DD cells, SEAP luminescence, HTS; Eukaryotic translation initiation factor 2-alpha kinase 3 (Homo sapiens), Q9NZJ5; CHO PERK-DD fusion, SEAP luminescence translation reporter; inhibition, % at 5.6 µM; hit rate 0.17% among 220,000; AID 1416, 2008;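 active means inhibition above the mean inhibition of all tested compounds plus 3 SD, set separately per screening campaign, cut at about 2.9% in these data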;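 further: PERK kinase domain activated by AP20187 dimerizer at 100 nM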
PKD1 kinase inh = inhibitors of human PKD1 kinase, biochemical, fluorescence polarization; Serine/threonine-protein kinase D1 (Homo sapiens), Q15139; PKD1 kinase fluorescence polarization assay; inhibition, % (test concentration not listed); hit rate 0.056% among 200,000; in the data active means inhibition above about 50%
Target sequence (Q15139 whole entry, looked up): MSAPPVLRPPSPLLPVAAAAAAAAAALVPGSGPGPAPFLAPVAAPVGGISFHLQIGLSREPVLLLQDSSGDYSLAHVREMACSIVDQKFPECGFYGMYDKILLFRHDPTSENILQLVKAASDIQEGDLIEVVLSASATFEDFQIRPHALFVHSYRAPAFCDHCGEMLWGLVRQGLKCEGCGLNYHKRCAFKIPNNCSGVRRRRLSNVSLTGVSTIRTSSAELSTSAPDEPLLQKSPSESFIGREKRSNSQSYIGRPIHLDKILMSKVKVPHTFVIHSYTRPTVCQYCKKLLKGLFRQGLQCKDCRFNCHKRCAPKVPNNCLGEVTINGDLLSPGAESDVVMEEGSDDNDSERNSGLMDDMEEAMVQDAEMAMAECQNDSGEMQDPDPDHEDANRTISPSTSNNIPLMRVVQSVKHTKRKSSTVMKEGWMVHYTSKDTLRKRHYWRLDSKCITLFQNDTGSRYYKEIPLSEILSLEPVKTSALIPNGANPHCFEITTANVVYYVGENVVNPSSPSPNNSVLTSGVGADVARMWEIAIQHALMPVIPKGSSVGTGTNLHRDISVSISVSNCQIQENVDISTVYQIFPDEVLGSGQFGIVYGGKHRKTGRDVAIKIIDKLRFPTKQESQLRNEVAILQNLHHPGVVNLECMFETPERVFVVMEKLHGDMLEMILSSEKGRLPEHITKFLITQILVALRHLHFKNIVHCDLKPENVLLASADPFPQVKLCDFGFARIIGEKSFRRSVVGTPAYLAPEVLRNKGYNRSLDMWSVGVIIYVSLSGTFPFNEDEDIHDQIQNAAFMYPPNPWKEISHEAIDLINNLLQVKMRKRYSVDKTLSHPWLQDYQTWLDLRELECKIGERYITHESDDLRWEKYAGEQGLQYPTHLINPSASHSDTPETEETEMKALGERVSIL
TNF death inh = inhibitors of TNF-alpha triggered necroptosis, primary screen, cell-based, Jurkat FADD-/-, single concentration | Jurkat FADD-/- TNF necroptosis rescue, ATP luminescence, 24 h; 0 = TNF only, 100 = no-TNF cells | activation (protection from cell death), % at 10 µM | hit rate 0.068% among 220,000 | AID 463075, 2010;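 active means activation, meaning protection from cell death, of at least 50% relative to plate controls; inactive means activation below 50%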;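 further: necroptosis triggered by 40 ng/mL TNF-alpha added together with compound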
WT yeast gro inh = growth inhibition of WT strain, primary screen, mitochondrial fusion inhibitor project, WT and mutant strains, chemical genetic; mitochondrial fusion phenotypic screen; inhibition, % at 10 µM; hit rate 2.1% among 190,000; in the data active means inhibition above about 58%; tested in S. cerevisiae
Hits are given with their value; – = inactive; · = no result shown. Sampled rows, rich in hits. Any-hit rate of the full collection: about 2.4%.

SMILES	L929 necroptosis	Redox H2O2 prof	PERK inhibitor	PKD1 kinase inh	TNF death inh	WT yeast gro inh
CCCOc1ccc(C2C(C(=O)c3ccco3)=C(O)C(=O)N2CCN2CCOCC2)cc1OC (stereo not drawn)	–	–	–	–	–	58
O=C(C[n+]1cccc(CNC(=O)c2ccc(OC(F)F)cc2)c1)Nc1cccc(C(F)(F)F)c1	–	–	–	–	–	–
Cc1nn(CC(=O)c2ccccc2Cl)c(C)c1[N+](=O)[O-]	–	–	–	–	–	–
O=c1cc(C(Cl)(Cl)Cl)oc2c1ccc1ccccc12	–	–	–	–	–	78.2
CC(=O)C1=C(c2ccc(Br)cc2)C(=O)c2ccccc2C1=O	–	–	–	–	–	92.9
O=C(Nc1nnc(C2CC2)o1)c1ccc(S(=O)(=O)N2CCCc3ccccc32)cc1	–	–	·	–	–	63
CCC(=O)OCCNc1cc(Sc2nc3ccccc3s2)c2nonc2c1[N+](=O)[O-]	–	–	–	–	–	95
CSc1sc(C(=O)NCC2CC2)cc1S(=O)(=O)C(C)C	–	·	–	·	–	·
O=C(COC(=O)CCc1c[nH]c2ccccc12)NC(c1ccccc1)c1ccccc1	–	–	–	–	–	–
CCCCn1cnc2cc(C)c(C)cc21	–	–	–	–	–	–
CCN1C(=O)S/C(=C/c2c(OCc3ccc(C(=O)O)cc3)ccc3ccccc23)C1=O	–	–	–	–	–	72.7
O=C(Nc1ccccc1)c1ccc(S(=O)(=O)NCc2ccco2)cc1	–	–	–	–	–	–
COC(=O)CCC(=O)Nc1cccc([N+](=O)[O-])c1	–	–	–	–	–	–
CCc1ccc(-n2c(SCC(=O)N3CCC(C(=O)O)CC3)nnc2-c2ccncc2)cc1	–	–	–	–	–	–
Cc1ccc(OCC(=O)NNC(=S)NC(=O)C(C)(C)C)c(Br)c1	–	–	–	–	–	84
c1ccc(C2=Nc3cccnc3C(c3ccccc3)=NN2)cc1	–	–	–	–	–	–
N#C/C(=C(/O)c1ccc(Cl)c([N+](=O)[O-])c1)c1nc2ccccc2[nH]1	–	·	–	·	–	·
S=C(NCc1ccc(Cl)cc1Cl)NC1CCCCC1	–	–	–	–	–	83
CCN1CC(CN(C)Cc2nc(Cc3ccccc3)no2)CC1=O (stereo not drawn)	–	–	–	–	–	–
Cc1cc(C)c2nc(SCC(=O)NC(=O)c3cccn3C)cc(C)c2c1	–	–	–	–	–	–
COc1ccc(NCc2nc3ccccc3n2CCOc2ccccc2)cc1	–	–	–	–	–	–
CC(=O)c1ccc(NC(=S)NC(C)CCc2ccccc2)cc1 (stereo not drawn)	–	–	–	–	–	–
O=C(Nc1ccc(Cl)c(Cl)c1)OCc1cccnc1	–	–	–	–	–	79
CCn1ccnc1CN(C)Cc1cn(-c2cc(C)ccc2C)nc1-c1ccccc1	–	–	–	–	–	61.2
CC12CCC(C(=O)Nc3nccs3)(OC1=O)C2(C)C (stereo not drawn)	–	–	–	–	–	–
SMILES	L929 necroptosis	Redox H2O2 prof	PERK inhibitor	PKD1 kinase inh	TNF death inh	WT yeast gro inh
O=C(c1cccc2ccccc12)C1CCCN(C(=O)c2ccc(N3CCOCC3)cc2)C1 (stereo not drawn)	–	–	–	–	–	–
Cc1noc(C)c1C(=O)N1CCC(C(=O)c2ccc(F)cc2F)CC1	–	·	–	·	–	·
COC(=O)COc1cccc(-n2cnnn2)c1	–	–	–	–	–	–
O=C(Nc1ccc(OC(F)F)cc1)Nc1cccc(C(F)(F)F)c1	–	–	–	–	–	83
CCc1cccc(C)c1NC(=O)Nc1ccc2c(c1)OCO2	–	–	3.5	–	–	–
CCn1c(CNc2cccc(C(F)(F)F)c2)n[nH]c1=S	–	–	–	–	–	–
CN(C)c1ccc(/C=N/N=C(N)N)cc1[N+](=O)[O-]	–	–	–	–	–	–
COCCSc1nnc(-c2cccc(C#N)c2)n1C	–	–	3.3	–	–	–
COC(=O)/C(=C\c1c[nH]c2ccccc12)NC(C)=O	–	–	–	–	–	–
Fc1ccc(CNC(=S)Nc2cccc(C(F)(F)F)c2)cc1	–	–	–	–	–	58.5
O=[N+]([O-])c1cc(/C=N/O)ccc1Oc1cccc(Cl)c1	–	–	–	–	–	72
CCCNC(=O)N1CCN(Cc2ccco2)CC1	–	–	–	–	–	–
COc1ccc(SCCC(=O)NCc2ccncc2)cc1	–	·	–	·	–	·
COc1ccc(N2Cc3cccc(C(=O)NC(C)CCc4ccco4)c3C2=O)cc1 (stereo not drawn)	–	–	–	–	–	–
Cc1cc(N/N=C2/CCCc3ccccc32)nc2ccccc12	–	–	–	–	–	–
CS(=O)(=O)N(CC(=O)NCc1ccc2c(c1)OCO2)c1cccc(Cl)c1	–	–	–	–	–	–
c1ccc(N/N=C2\CCCc3ccccc32)nc1	–	–	–	–	–	64.9
Cc1ccc(C(=O)Nc2ccc(S(=O)(=O)NCc3ccco3)cc2)cc1	–	–	–	–	–	66
COc1ccc2cc3cc(C(=O)NCCN4CCc5ccccc5C4)oc3nc2c1	–	–	–	–	–	–
CC(C)CCNC(=S)Nc1ccc([N+](=O)[O-])cc1	–	–	–	–	–	78.9
O=C(CSc1nnnn1-c1cccc2ccccc12)NC(C(=O)O)(c1ccccc1)c1ccccc1	–	–	–	–	–	–
Cc1ccccc1NC(=O)COC(=O)C1(C)CC1(Cl)Cl (stereo not drawn)	–	–	–	–	–	–
O=C(Nc1ccccc1Oc1ccccc1)c1cccc([N+](=O)[O-])c1	–	–	–	–	–	–
O=C(NNC(=O)c1ccccc1)C(=O)N1CCCCC1	–	–	3.1	–	–	–
CCC(CC)c1nnc(NC(=O)c2ccc3ccccc3n2)s1	–	–	–	–	–	61
Cc1ccc(-n2cc(CN(C)Cc3nccn3C)c(-c3ccc(F)cc3)n2)cc1	–	–	–	–	–	76.4
c1ccc(-n2cnc3ccccc32)cc1	–	–	–	–	–	–
O=C(CN1CCOCC1)Nc1ncc(Br)cc1Br	–	–	3.2	–	–	·
